Bioassay records from PubChem BioAssay.
FAS-TE inh: FAS thioesterase (human) inhibition; P49327; recombinant FAS-TE, OMFH fluorogenic substrate, fluorescence endpoint; inhibition, % at 15 µM; actives 0.67% (n = 360,000);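 active = compounds whose normalised, plate-corrected inhibition of enzyme fluorescence in the single-dose primary screen is 50% or more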;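 also: 0% = DMSO with enzyme and 100% = substrate without enzyme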
beta cell repl: inducers of beta-cell replication in MIN6 cells | actives 0.29% (n = 330,000) | proliferation, % at 10 µM | AID 2380 | MIN6 cells proliferation, ATPlite luminescence, 48 h; cells starved in 0.2% serum; 100% = growth in 10% serum;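 active = compounds whose signal lies at least 3.5 SD above the mean of all wells on their plate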;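 also: 0% = DMSO-treated cells in low-serum medium and 100% = 10% serum control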
MPTP block: permeability transition pore inhibition; isolated mouse mitochondria, Ca2+ swelling absorbance, 30 min; inhibition, % at 10 µM; actives 1.4% (n = 360,000);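 active = inhibition of 50% or more, scaled per plate between neutral and stimulator controls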;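 also: 0% = DMSO wells given calcium and 100% = 1 mM EGTA wells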
p-CIP stab down: p/CIP protein destabilization; Q05BA5; F442A p/CIP-EGFP cells, EGFP fluorescence, 16 h; decrease of EGFP signal, % at 10 µM; actives 0.01% (n = 290,000); AID 1984;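 active = EGFP signal decrease of at least 30% at 10 µM or well 3 SD below plate mean, unless failing retest; inactive = the rest, including hits failing retest or dose response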
NR3A LBD binder: NR3A (human) ligand-binding domain modulation | actives 2.5% (n = 340,000) | Tm shift relative to glycine control, % at 25 µM | NR3A LBD differential scanning fluorimetry, Tm shift; 0% = protein alone, 100% = glycine-bound protein;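 active = melting temperature shift of at least 10% of the positive control shift, at one fixed dose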
Rh123 counter: membrane potential counter-screen of mitochondrial pore inhibitors | AID 624504 | inhibition, % at 10 µM | actives 78% (n = 5,000) | isolated mitochondria, Rhodamine 123 fluorescence | shares compounds with MPTP block; in the data active = inhibition above about 22%;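 also: 0% = DMSO vehicle and 100% = positive control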
MPTP swell DR: MPTP inhibition, dose response swelling confirmation. shares compounds with MPTP block. isolated mitochondria swelling, absorbance. IC50, µM. actives 58% (n = 780). AID 651561; in the data active = IC50 below about 20 µM
MPTP counter DR: active in counter-screen for permeability transition pore inhibitors | actives 49% (n = 780) | isolated mitochondria counterscreen, fluorescence read-out | AID 651564 | shares compounds with MPTP block | IC50, µM; in the data active = IC50 below about 80 µM
Starred values were filed as active, the others as inactive. Rows were chosen to be rich in hits. Some 4.1% of all compounds tested hit in one or more screens of this group.

For CN(C)CCCN(C(=O)COc1ccc(Cl)cc1)c1nc2cc3c(cc2s1)OCCO3 the results were FAS-TE inh 12, beta cell repl -6, MPTP block 87*, NR3A LBD binder 1, Rh123 counter -26, MPTP swell DR 4.3* and MPTP counter DR 74*.
Screening CC(C)N(C(=S)Nc1cccc(C(F)(F)F)c1)C(C)c1ccccn1 (stereo not given) returned FAS-TE inh 16, beta cell repl 1, MPTP block 92*, p-CIP stab down 5, NR3A LBD binder -2 and Rh123 counter 83*.
Screening O=[N+]([O-])c1ccccc1CCc1ccccc1[N+](=O)[O-] returned FAS-TE inh 1, MPTP block 2 and NR3A LBD binder 0.
Screening Oc1ccccc1/C=N/NC(=S)NC1CC2CC1C1C=CCC21 (stereo not given) returned FAS-TE inh 13, beta cell repl -3, MPTP block 59*, p-CIP stab down -9, NR3A LBD binder 9 and Rh123 counter 54*.
`O=C(Nc1cc(Cl)cc(Cl)c1)Nc1cnccn1` gave FAS-TE inh 1, beta cell repl -7, MPTP block 62*, p-CIP stab down -19, NR3A LBD binder 5 and Rh123 counter 101*.
For Cc1cc(C(=O)CCC(=O)NCC2COc3ccccc3O2)c(C)s1 (stereo not given) the results were FAS-TE inh 2, beta cell repl -2, MPTP block 0 and NR3A LBD binder 2.
`Cc1[nH]c2ccc(C(=O)NCc3ccccn3)cc2c1C` gave FAS-TE inh -7, beta cell repl 4, MPTP block -1, p-CIP stab down -5 and NR3A LBD binder 0.
Screening Cc1ccc(-c2csc3nc(-c4ccncc4)[nH]c(=O)c23)cc1 returned FAS-TE inh -12, beta cell repl -5, MPTP block 98*, p-CIP stab down -10, NR3A LBD binder 1, Rh123 counter 19, MPTP swell DR 3* and MPTP counter DR <2.5*.
Screening O=C(NCCC1=CCCCC1)Nc1ccc2nsnc2c1 returned FAS-TE inh 17, beta cell repl -4, MPTP block 85*, p-CIP stab down -2, NR3A LBD binder 2 and Rh123 counter 85*.
O=C(Nc1cccnc1)c1ccc(N2CCCC2)c([N+](=O)[O-])c1 was read as FAS-TE inh 1, beta cell repl -1, MPTP block 0, p-CIP stab down -2 and NR3A LBD binder 1.
Screening CC(C)C(C(=O)N1CCN(C(=O)OC(C)(C)C)CC1)n1cc(-c2cn([C@@H](C)C(=O)N3CCN(C(=O)OC(C)(C)C)CC3)nn2)nn1 (stereo not given in full) returned beta cell repl -6 and p-CIP stab down -6.
Screening O=C(NC1CCCCCC1)C1CCN(S(=O)(=O)c2cccc3cccnc23)CC1 returned FAS-TE inh 0, beta cell repl -2, MPTP block 0, p-CIP stab down -15 and NR3A LBD binder -1.
CCN(CC)S(=O)(=O)c1cccc(NC(=O)Nc2cccc(C(F)(F)F)c2)c1 was read as FAS-TE inh 31, beta cell repl -6, MPTP block 87*, p-CIP stab down 3, NR3A LBD binder 31* and Rh123 counter 69*.
Screening Cc1cc(=O)[nH]c2ccc(S(=O)(=O)NC3CCCCC3)cc12 returned FAS-TE inh -4, beta cell repl -2, MPTP block 0, p-CIP stab down 3 and NR3A LBD binder -3.
For Cc1[nH]c2ccccc2c1C(=O)CSC(=S)N1CCOCC1 the results were FAS-TE inh 3, beta cell repl -2, MPTP block 3, p-CIP stab down -1 and NR3A LBD binder 14*.
`COc1ccc(C(C(=O)NCc2ccccc2)n2c(=O)c(-c3cc4ccccc4[nH]3)nc3ccccc32)cc1` (stereo not given) gave MPTP block 4.
CCC(C)(C)c1ccc(OCC(=O)Nc2ccncc2)cc1 was read as FAS-TE inh 12, beta cell repl -5, MPTP block 105*, p-CIP stab down -12, NR3A LBD binder 1 and Rh123 counter 81*.
CCN(CC)c1ccc(/C=C(/C#N)c2nc3ccc(C)cc3[nH]2)c(OC(C)C)c1 was read as FAS-TE inh -77, beta cell repl -3, MPTP block 83*, p-CIP stab down -765, NR3A LBD binder -20 and Rh123 counter 52*.
For O=C(/C=C/c1cccs1)c1ccc(NC(=O)c2cccc(Br)c2)cc1 the results were FAS-TE inh 31, beta cell repl -5, MPTP block 54*, p-CIP stab down -7, NR3A LBD binder 27* and Rh123 counter 62*.
For COC(=O)[C@]12CCCCC=C1N(Cc1ccc(Cl)cc1Cl)C(=O)[C@H](CC(=O)N1CCCC1)C2 the results were FAS-TE inh 8 and MPTP block -1.
Screening Cc1ccc(S(=O)(=O)N(CC(=O)N/N=C/c2ccco2)c2cc(Cl)cc(Cl)c2)cc1 returned FAS-TE inh 40, beta cell repl -3, MPTP block 8, p-CIP stab down -2 and NR3A LBD binder -3.
Screening CC(C(=O)Nc1ccccc1)c1ccc(-c2ccccc2)c(F)c1 (stereo not given) returned FAS-TE inh 34, beta cell repl -6, MPTP block 86*, p-CIP stab down -31, NR3A LBD binder 2 and Rh123 counter 122*.
Cc1ccc(C(=O)COC(=O)c2ccccc2NC(=O)c2ccccc2)cc1[N+](=O)[O-] was read as FAS-TE inh 24, beta cell repl 0, MPTP block 3, p-CIP stab down 0 and NR3A LBD binder -6.
N=c1c2c(-c3ccccc3)c(-c3ccccc3)n(Cc3ccco3)c2ncn1CCCN1CCOCC1 was read as FAS-TE inh 4, beta cell repl -6, MPTP block 71*, p-CIP stab down -9, NR3A LBD binder -2 and Rh123 counter -4.
For O=[N+]([O-])c1ccc2c(c1N1CCCCC1)=NC1(CCCCC1)[N+]=2[O-] the results were FAS-TE inh 10, beta cell repl -4, MPTP block 58*, p-CIP stab down -10, NR3A LBD binder -2 and Rh123 counter 36*.
Cc1cc(NC(=O)c2ccc(Cl)cc2)n(-c2ccccc2)n1 was read as FAS-TE inh 1, beta cell repl 0, MPTP block 0, p-CIP stab down 6 and NR3A LBD binder 0.
`COc1ccc(NC(=O)c2ccc(C#N)cc2)cc1NS(=O)(=O)c1ccc(F)cc1` gave FAS-TE inh 0, beta cell repl -2, MPTP block 0, p-CIP stab down 0 and NR3A LBD binder 0.
